According to PubChem BioAssay (Tox21):
Records with an inconclusive call do not appear. Entries that show only a call come without a potency. Calls of active or inactive are those of the source. Calls follow the shape of the dose curve; as a rule, active = well fitted cell-killing curve with a large enough effect in the repeat runs; inconclusive = weak or mixed curves, or effect the other way; inactive = flat fitted curve, though single readings scatter.

Assay: qHTS RealTime-Glo MT Cell Viability Assay in HepG2 cells - 0 hour (AID 1224889); also: nearly all actives have a fitted effect of over 50% in size
Conditions: RealTime-Glo luminescence; series mostly up to 76.8 µM
From the text: U.S. Tox21 Program National Center for Advancing Translational Sciences [NCATS] NIH Chemical Genomics Center [NCGC] U.S. Environmental Protection Agency [EPA] National Institutes of Environmental Health Sciences [NIEHS] National Toxicology Program [NTP] U.S. Food and Drug Administration [FDA] Tox21 Assay Overview: Measure of cell viability is critical in the cell-base assay. Analysis of cell viability is necessary for the characterization of cell responses to cytotoxic drugs and environmental stress. A RealTime-Glo MT Cell Viability Assay to monitor cell viability in real time of continues cell culture during 40 hours of compound treatment was used to screen Tox21 10K library compounds in HepG2 cells. The RealTime-Glo MT Cell Viability Assay is a nonlytic, homogeneous, bioluminescent method to measure cell viability in real time using a simple, plate-based method. The assay involves adding NanoLuc luciferase and a cell-permeant prosubstrate to cells in culture. Viable cells reduce the proprietary prosubstrate to generate a substrate for NanoLuc luciferase. This substrate diffuses from cells into the surrounding culture medium, where it is rapidly used by the NanoLuc Enzyme to produce a luminescent signal. The signal correlates with the number of viable cells, making the assay well suited for cytotoxicity studies.
Tox21 Assay Protocol Summary: The mixture of HepG2 cell suspension and reagents were dispensed at 600cells/6 ul/well in 1536-well tissue culture treated black solid bottom plates using a Multidrop dispenser. After the assay plates were incubated at a 37 C/5% CO2 incubator for 5 hours, 23 nL of compounds dissolved in DMSO, positive and negative controls was transferred to the assay plate by a pintool work station. The plates were incubated at 37 C for 40 hours. The luminescence intensity were measured at 0h, 8h, 16h, 24h, 32h and 40h time points using ViewLux plate reader during compound treatment.
Potency is read from the fitted curve at half-maximal effect.

Row | SMILES | Potency
1 | CC(C)C[C@H](NC(=O)[C@H](CCc1ccccc1)NC(=O)CN1CCOCC1)C(=O)N[C@@H](Cc1ccccc1)C(=O)N[C@@H](CC(C)C)C(=O)[C@@]1(C)CO1 | inactive
2 | CCCCCCCC/C=C\CCCCCCCCO | inactive
3 | CCCCCCCC/C=C\CCCCCCCCCCCC(=O)O | inactive
4 | Brc1cc2ccccc2c2ccccc12 | inactive
5 | Oc1cccc(Nc2ccccc2)c1 | inactive
6 | Oc1cc2c(cc1O)[C@H]1c3ccc(O)c(O)c3OC[C@@]1(O)C2 | inactive
7 | CCCCCC[C@@H](O)C/C=C\CCCCCCCC(=O)O | inactive
8 | COc1cc(C(=O)NCCCCCC(=O)O)cc(OC)c1OC | inactive
9 | OCCOCC#CCOCCO | inactive
10 | CCCCOc1ccc(OCCCN2CCOCC2)cc1 | inactive
11 | COc1ccccc1Oc1c(NS(=O)(=O)c2ccc(C(C)(C)C)cc2)nc(-c2ncccn2)nc1OCCO | inactive
12 | O=C=Nc1cccc(C(F)(F)F)c1 | inactive
13 | C=C(C)C(=O)OCCOCCOC(=O)C(=C)C | inactive
14 | CC(C)=CCC1C(=O)N(c2ccccc2)N(c2ccccc2)C1=O | inactive
15 | CCn1cc(C(=O)O)c(=O)c2cc(F)c(N3CCNCC3)cc21 | inactive
16 | COC(=O)[C@H]1[C@H]2C[C@@H]3c4[nH]c5cc(OC)ccc5c4CCN3C[C@H]2C[C@@H](OC(=O)/C=C/c2ccc(O)c(OC)c2)[C@@H]1OC | inactive
17 | NCCNCCO | inactive
18 | OC1(c2ccccc2)CCNCC1 | inactive
19 | CC(C)C=O | inactive
20 | CCOC(=O)c1ccc(C#Cc2ccc3c(c2)C(C)(C)CCS3)nc1 | inactive

Row | SMILES | Potency
21 | CCCCN1CCCC1C(=O)Nc1c(C)cc(C)cc1C (stereo not given) | inactive
22 | Clc1ccc(Nc2nnc(Cc3ccncc3)c3ccccc23)cc1 | inactive
23 | CN1C(=O)c2ccccc2C1=O | inactive
24 | CC(=O)c1cc2ccccc2s1 | inactive
25 | CCCCN(CCCC)C(C(N)=O)c1ccc(OC)cc1 (stereo not given) | inactive
26 | CCCCN(CCN(CCCC)C(=O)N1CCOCC1)C(=O)N1CCOCC1 | inactive
27 | OC(CCN1CCCC1)(c1ccccc1)C1CCCCC1 (stereo not given) | inactive
28 | NC(=O)c1ccncc1 | inactive
29 | CCOC(=O)C1=C(C)NC(C)=C(C(=O)OC)C1c1cccc(Cl)c1Cl (stereo not given) | 6.74 µM (active)
30 | O=C1c2ccccc2C(=O)C1(O)O | inactive
31 | CC(C)=CCC/C(C)=C/CC/C(C)=C/CCC(=O)OC/C=C(\C)CCC=C(C)C | inactive
32 | CCCCCCNC(=O)n1cc(F)c(=O)[nH]c1=O | inactive
33 | CC1CC(C)C(=O)C1=O (stereo not given) | inactive
34 | CCCCC(CC)CN (stereo not given) | inactive
35 | CCOc1cccc(-n2cc(C(=O)N3CCN(c4cc(C(=O)O)c5ccccc5c4)CC3)nc2-c2ccc(C)cc2)c1 | inactive
36 | O=C(O)C[C@H](NC(=O)OCc1ccccc1)C(=O)O | inactive
37 | Oc1c(I)cc(I)c2cccnc12 | inactive
38 | CN1CCCC(n2nc(Cc3ccc(Cl)cc3)c3ccccc3c2=O)CC1 (stereo not given) | inactive
39 | CCOC(=O)c1ccc(OCCN2C[C@H](O)[C@@H](O)[C@H](O)[C@H]2CO)cc1 | inactive
40 | CC(O)c1ccccc1 (stereo not given) | inactive
